# Assay results taken from PubChem BioAssay (NCATS).
# “And” between values parts separate entries of the source, which are not always exact repeats. Identical values can stand only once. Results filed as inconclusive are left out. Some compounds were tested as several samples or in several runs, with calls that do not always agree. The source made the active and inactive calls. Unless noted, calls follow the shape of the dose curve; as a rule, active = well fitted curve in the direction sought with a large enough effect; inconclusive = small, poorly fitted or top-dose-only effect, or another doubt; inactive = no such curve, though single readings can be large; an effect the other way counts as inactive or inconclusive.
# Key:
# [1] = target: Alpha-galactosidase A (Homo sapiens) (UniProt P06280); assay: Counterscreen for Glucocerebrosidase Inhibitors: qHTS Assay for Human alpha-Galactosidase at pH 4.5 (AID 992); also: 0% is about no effect
# How it was run: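 Fluorogenic 4-MU alpha-D-galactoside (80 uM) hydrolysis, 2 nM enzyme, pH 4.5 citrate buffer + 0.005% Tween-20; 20 min RT; NaOH/glycine pH 10 stop; Ex365/Em440. Compounds titrated 0.7 nM–77 uM; Hill-equation AC50.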
# [2] = target: alpha-glucosidase (Oryza sativa, rice) (UniProt Q653V4); assay: Counterscreen for Glucocerebrosidase Inhibitors: qHTS Assay for Rice alpha-Glucosidase at pH 5.0 (AID 997);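 also: 0% = full activity with enzyme and -100% = basal without enzyme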
# How it was run: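 Endpoint fluorogenic assay at pH 5.0: compounds (0.7 nM to 77 uM) titrated against 4 nM rice enzyme and 400 uM 4-MU-alpha-glucoside for 20 min at room temperature; NaOH/glycine stop, read ex 365/em 440 nm, Hill-fitted AC50.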
# [3] = target: Alpha-galactosidase (Coffea arabica) (UniProt Q42656); assay: Counterscreen for Glucocerebrosidase Inhibitors: qHTS Assay for Coffee Bean alpha-Galactosidase at pH 5.9 (AID 998);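 also: plate controls were uninhibited enzyme for no effect and no-enzyme basal signal for full effect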
# How it was run: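 Fluorogenic 4-MU substrate hydrolysis, 80 uM substrate and 2 nM coffee bean alpha-galactosidase, pH 5.9 citrate buffer, 20 min at room temperature, then NaOH/glycine stop. Titration 0.7 nM–77 uM, normalized to no-enzyme and enzyme controls, AC50 via Hill equation.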
# [4] = qHTS Assay for Lipid Storage Modulators (AID 1519; calls by dose curve; also: potency is read from the fitted curve at half-maximal effect; as to activity change, negative = inhibition: % is scaled to controls: 0 for no effect and ±100 for the full control effect); conditions: Drosophila S3 cells, BODIPY lipid droplet/cell ratio, laser cytometry, cells loaded with oleic acid
# How it was run: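 Cells seeded at 5,000 per well were treated with compounds over a concentration series and loaded with oleic acid (400 uM, as added). Lipid droplet fluorescence (488 nm excitation, 500-530 nm channel) was read by laser-scanning cytometry and normalized to 20 uM Triacsin C.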
# [5] = target: DNA repair nuclease/redox regulator APEX1 (Homo sapiens) (UniProt P27695); assay: qHTS Validation Assay for Inhibitors of the Human Apurinic/apyrimidinic Endonuclease 1 (APE1) (AID 1705;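 also: TAMRA fluorescence gain over two minutes as APE1 cuts a quenched THF abasic duplex; % is scaled to controls: 0 for no effect and ±100 for the full control effect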)
# How it was run: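 Human APE1 was preincubated with compound for 15 min at room temperature, then 50 nM (final) THF-abasic double-stranded DNA substrate bearing 5'-TAMRA and 3'-BHQ-2 was added. Incision-driven fluorescence rise (ex 525/em 598 nm) was read kinetically.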
# [6] = Counterscreen for APE1 Inhibitors: Fluorescent Dye Displacement Validation Assay (AID 1707); also: potency is read from the fitted curve at half-maximal effect;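 as to activity change, negative = inhibition: plate controls were ThO with dsDNA and no compound for no effect and ThO without dsDNA for full effect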
# How it was run: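 Endpoint fluorescence read at 480 nm excitation / 540 nm emission; DNA-binding compounds lower signal by displacing 250 nM Thiazole Orange from 50 nM dsDNA containing a tetrahydrofuran abasic site, Tris-HCl pH7.5 buffer with NaCl and MgCl2.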
# [7] = target: Endonuclease 4 (Escherichia coli (strain K12)) (UniProt P0A6C1); assay: Counterscreen for APE1 Inhibitors: qHTS Validation Assay for Inhibitors of Endonuclease IV (AID 1708); also: % is scaled to controls: 0 for no effect and ±100 for the full control effect
# How it was run: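 The reaction buffer contained 50 mM Tris-HCl pH 7.5, 50 mM NaCl, 2 mM MgCl2, 1 mM DTT and 0.01% Tween-20. Incision of a 50 nM fluorophore/quencher THF substrate by 2 nM enzyme was measured kinetically.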
# [8] = qHTS for differential inhibitors of proliferation of Plasmodium falciparum line 7G8 (AID 1815);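 also: parasite growth measured after three days of incubation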; also: potency is read from the fitted curve at half-maximal effect;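 as to activity change, negative = inhibition: plate controls were vehicle wells for no effect and reference inhibitor wells for full effect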
# [9] = qHTS for differential inhibitors of proliferation of Plasmodium falciparum line GB4 (AID 1816); conditions: Potency: Plasmodium falciparum GB4 proliferation inhibition;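 also: parasite growth measured after 72 h incubation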; also: potency is read from the fitted curve at half-maximal effect;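 as to activity change, negative = inhibition: 0% = vehicle DMSO and -100% = reference inhibitor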
# [10] = qHTS for differential inhibitors of proliferation of Plasmodium falciparum line 3D7 (AID 1876); also: potency is read from the fitted curve at half-maximal effect
# [11] = qHTS for differential inhibitors of proliferation of Plasmodium falciparum line D10 (AID 1877);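 also: parasites grown with compound for 72 h before DNA staining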; also: potency is read from the fitted curve at half-maximal effect;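 as to activity change, negative = inhibition: plate controls were vehicle wells for no effect and reference inhibitor wells for full effect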
# [12] = qHTS for differential inhibitors of proliferation of Plasmodium falciparum line Dd2 (AID 1882); conditions: Potency: Plasmodium falciparum Dd2 proliferation inhibition; also: nearly all actives have a fitted effect of over 65% in size; also: potency is read from the fitted curve at half-maximal effect;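 as to activity change, negative = inhibition: compound exposure of 72 h on infected erythrocytes; plate controls were DMSO vehicle for no effect and 0.29 µM artemisinin for full effect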
# How it was run: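 RBC culture, 0.3% parasitemia / 2.5% Hct final; cpd added by pin tool in DMSO; 72 h, 37 C, 5% CO2; lysis buffer + SYBR Green I, o/n RT dark; FI 485/535; norm. to artemisinin 0.29 uM and DMSO.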
# [13] = qHTS for differential inhibitors of proliferation of Plasmodium falciparum line W2 (AID 1883); conditions: Potency: Plasmodium falciparum W2 proliferation inhibition;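 also: parasites grown with compound for 72 h before lysis and staining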; also: potency is read from the fitted curve at half-maximal effect;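 as to activity change, negative = inhibition: 0% = vehicle wells and -100% = control inhibitor wells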
# [14] = Validation of Assay for Modulators of Lamin A Splicing (AID 1459; active = well fitted curve in the direction sought with a large enough effect in the signal ratio; the % refers to the signal ratio;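 also: cells exposed to compound for two days before reading; 0% is about no effect; ratio rise marks activators and ratio drop marks inhibitors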)
# How it was run: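 S3 HeLa cells stably expressing a lamin A-EGFP splicing minigene and DsRed2 were seeded at 600 cells/well in Opti-MEM with 2% FBS, pin-dosed, and incubated 48 hrs at 37 °C, 5% CO2. Laser-scanning cytometry (488 nm) gave GFP/RFP total intensity ratio.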
# [15] = measured here: cell count channel max response
# [16] = measured here: lipid channel max response
# Sequence of Alpha-galactosidase (Coffea arabica) (Q42656 whole entry, looked up): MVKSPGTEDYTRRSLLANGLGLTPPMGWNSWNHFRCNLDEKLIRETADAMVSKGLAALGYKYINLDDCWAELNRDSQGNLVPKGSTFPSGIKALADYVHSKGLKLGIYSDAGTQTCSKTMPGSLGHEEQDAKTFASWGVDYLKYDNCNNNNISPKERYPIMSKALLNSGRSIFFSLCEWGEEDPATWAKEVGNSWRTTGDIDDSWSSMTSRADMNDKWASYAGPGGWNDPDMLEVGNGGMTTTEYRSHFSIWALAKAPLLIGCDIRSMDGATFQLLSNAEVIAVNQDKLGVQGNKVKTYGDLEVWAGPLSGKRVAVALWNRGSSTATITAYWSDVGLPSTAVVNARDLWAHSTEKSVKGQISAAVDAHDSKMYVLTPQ
# Sequence of Alpha-galactosidase A (Homo sapiens) (P06280 whole entry, looked up): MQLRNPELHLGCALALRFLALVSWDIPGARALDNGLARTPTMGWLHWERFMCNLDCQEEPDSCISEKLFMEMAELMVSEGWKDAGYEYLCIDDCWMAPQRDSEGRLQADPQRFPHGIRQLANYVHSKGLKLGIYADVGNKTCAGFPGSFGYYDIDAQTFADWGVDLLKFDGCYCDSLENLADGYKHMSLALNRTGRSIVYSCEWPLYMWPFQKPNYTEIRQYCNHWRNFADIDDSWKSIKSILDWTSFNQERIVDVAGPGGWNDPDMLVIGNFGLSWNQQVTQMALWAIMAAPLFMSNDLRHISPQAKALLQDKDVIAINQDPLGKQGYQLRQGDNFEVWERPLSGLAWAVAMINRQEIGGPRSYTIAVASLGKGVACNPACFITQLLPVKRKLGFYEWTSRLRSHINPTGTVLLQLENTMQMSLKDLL
# Sequence of DNA repair nuclease/redox regulator APEX1 (Homo sapiens) (P27695 whole entry, looked up): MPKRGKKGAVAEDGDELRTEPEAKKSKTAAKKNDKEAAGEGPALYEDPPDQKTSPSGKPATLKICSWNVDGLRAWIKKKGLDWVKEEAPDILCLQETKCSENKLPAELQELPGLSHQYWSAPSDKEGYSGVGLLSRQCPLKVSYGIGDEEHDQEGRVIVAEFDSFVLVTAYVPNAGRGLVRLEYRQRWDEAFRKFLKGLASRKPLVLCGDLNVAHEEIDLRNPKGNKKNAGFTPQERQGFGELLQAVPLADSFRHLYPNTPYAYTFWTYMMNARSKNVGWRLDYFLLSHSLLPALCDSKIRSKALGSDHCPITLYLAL
Structure (SMILES),outcome [1],outcome [2],outcome [3],"activity change, negative = inhibition ([4]; at 57.5 µM (top of the series))","max response [4, 15]","max response [4, 16]",outcome [5],Potency [6],outcome [7],Potency [8],Potency [9],Potency [10],Potency [11],Potency [12],Potency [13],outcome [14],"activity change, negative = inhibition ([4]; at 25.7 µM (top of the series))",Potency [4]
NN=C(N)N,inactive,inactive,inactive,1.91% (inactive) and 1.41% (inactive),12.1% and -0.681%,15.5% and -2.91%,inactive,inactive,inactive,inactive,inactive,inactive,inactive,inactive,inactive,–,–,–
Cc1cc2c(C(C)C)c(O)c(O)c(C=O)c2c(O)c1-c1c(C)cc2c(C(C)C)c(O)c(O)c(C=O)c2c1O,–,–,–,-15.2% (inactive),-14.5%,-19.7%,–,–,–,–,–,–,–,–,–,–,–,–
CC(C)=CCOc1c2occc2cc2ccc(=O)oc12,–,–,–,17.7% (inactive),5.47%,25.6%,–,–,–,–,–,–,–,–,–,–,–,–
O=C1NCN(c2ccccc2)C12CCN(CC1COc3ccccc3O1)CC2 (configuration not stated),–,–,–,1.66% (inactive),10.9%,12.8%,inactive,inactive,–,8.91 µM (active),–,–,–,inactive,10 µM (active),inactive,–,–
c1ccc(C2CC2)c(OCC2=NCCN2)c1,inactive,inactive,inactive,8.25% (inactive),15.2%,26.1%,inactive,inactive,inactive,–,12.6 µM (active),inactive,inactive,–,8.91 µM (active),–,–,–
CCn1cc(C(=O)O)c(=O)c2ccc(C)nc21,inactive,inactive,inactive,–,0.0975%,0.934%,inactive,inactive,inactive,–,–,–,–,–,–,inactive,1.82% (inactive),–
CC(CCc1ccccc1)NC(C)C(O)c1ccc(O)cc1 (configuration not stated),–,–,–,1.71% (inactive),-1.34%,0.25%,inactive,inactive,–,7.94 µM (active),3.16 µM (active),–,inactive,5.01 µM (active),2.51 µM (active),–,–,–
CCC1(C2=NCCN2)Cc2ccccc2O1 (configuration not stated),–,–,–,-1.14% (inactive),-3.38%,-2.07%,inactive,inactive,inactive,–,12.6 µM (active),inactive,inactive,8.91 µM (active),3.98 µM (active),–,–,–
CN1C[C@H](CNC(=O)OCc2ccccc2)C[C@@H]2c3cccc4c3c(cn4C)C[C@H]21,inactive,inactive,inactive,1.3% (inactive),-34%,-33%,inactive,inactive,–,5.01 µM (active),7.08 µM (active),2.51 µM (active),11.2 µM (active),10 µM (active),3.98 µM (active),–,–,–
CCC(COC(=O)c1cc(OC)c(OC)c(OC)c1)(c1ccccc1)N(C)C (configuration not stated),–,–,–,6.16% (inactive),-7.6%,-1.9%,–,–,–,–,–,–,–,–,–,–,–,–
O=c1c(O)c(-c2ccc(O)c(O)c2)oc2cc(O)cc(O)c12,–,–,inactive,8.54% (inactive),-77.5% and 18.5%,-93.3% and 29.8%,–,2.51 µM (active),–,3.55 µM (active),2.51 µM (active),3.55 µM (active),7.08 µM (active),8.91 µM (active),4.47 µM (active),–,–,39.8 µM (active)
NCCc1cc(O)c(O)cc1O,–,–,–,7.71% (inactive),5.57%,16.6%,–,–,–,–,–,–,–,–,–,–,–,–
Cc1cccc(C)c1NC1=NCCCS1,inactive,inactive,inactive,0.68% (inactive),4% and -18.4%,4.95% and -18.3%,inactive,inactive,inactive,7.94 µM (active),14.1 µM (active),inactive,inactive,–,5.01 µM (active),inactive,0.794% (inactive),–
Cc1ncc(CNC(=O)N(CCCl)N=O)c(N)n1,inactive,inactive,inactive,4.94% (inactive),9.89%,18%,inactive,inactive,inactive,inactive,inactive,inactive,inactive,inactive,inactive,–,–,–
NCC1(CC(=O)O)CCCCC1,inactive,inactive,inactive,1.35% (inactive),-7.98% and 4.74%,-6.8% and 4.42%,inactive,inactive,inactive,inactive,inactive,inactive,inactive,inactive,inactive,–,-2.01% (inactive),–
CNCCC(Oc1ccc(C(F)(F)F)cc1)c1ccccc1 (configuration not stated),–,–,–,1.75% (inactive),-0.474%,3.92%,inactive,–,–,–,–,–,10 µM (active),–,2.24 µM (active),–,–,–
c1ccc2c(c1)OCC(C1=NCCN1)O2 (configuration not stated),–,–,–,0.671% (inactive),8.3%,9.22%,inactive,inactive,inactive,8.91 µM (active),–,–,inactive,–,12.6 µM (active),–,–,–
CN(C)CCN(C)CCc1ccc(Cl)c(Cl)c1,–,–,–,-1.09% (inactive),4.07%,4.59%,–,–,–,–,–,–,–,–,–,–,–,–
CC(C)C(=O)Nc1ccc([N+](=O)[O-])c(C(F)(F)F)c1,–,–,inactive,9.96% (inactive),-6.26% and 5.61%,-1.94% and 19.5%,–,–,–,–,–,–,–,–,12.6 µM (active),–,-0.701% (inactive),–
